# Key:
# Experiment in all cases: DAPPL (digital affinity profiling via proximity ligation, sequencing); 10 mM Tris-HCl pH 7.5, 50 mM NaCl, 1 mM DTT, 4% glycerol, room temperature, 30 min; GST-TFs on glutathione beads, 16-mer random dsDNA library, 0.1% formaldehyde crosslink after washing; high values mean tight binding
# FLI1 = target: T1, FLI1 (Homo sapiens, UniProt Q01543 1-452); settings: protein: recombinant; tags: N-terminal GST; dsDNA, one strand shown
# T1 sequence: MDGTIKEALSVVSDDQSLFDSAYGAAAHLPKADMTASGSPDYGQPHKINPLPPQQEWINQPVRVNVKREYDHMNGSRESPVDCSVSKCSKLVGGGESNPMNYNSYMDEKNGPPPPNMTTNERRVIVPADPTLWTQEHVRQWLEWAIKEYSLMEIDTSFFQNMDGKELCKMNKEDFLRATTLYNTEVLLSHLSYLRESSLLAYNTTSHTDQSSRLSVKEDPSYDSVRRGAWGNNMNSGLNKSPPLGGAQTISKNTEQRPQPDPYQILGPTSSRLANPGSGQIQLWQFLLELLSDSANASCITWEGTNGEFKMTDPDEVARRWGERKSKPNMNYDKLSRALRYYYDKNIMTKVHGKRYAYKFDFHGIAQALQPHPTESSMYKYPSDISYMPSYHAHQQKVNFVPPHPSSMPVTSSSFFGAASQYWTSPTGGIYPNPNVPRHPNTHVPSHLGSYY
# Method in brief: (§1)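 GST fusions of human transcription factors were expressed in yeast and captured with glutathione beads. Once given DNA barcodes and pooled alongside a tag-only sample, they were incubated for 30 min at room temperature with 200 nmole of a random double-stranded 16-mer DNA library in Tris/NaCl/DTT/glycerol buffer, then washed, crosslinked (0.1% formaldehyde), proximity-ligated, PCR-amplified and sequenced on an Illumina NextSeq500. The binding signal of each hexamer is its read frequency for a factor divided by its frequency for the tag-only sample.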
# ELK1 = target: T2, ELK1 (Homo sapiens, UniProt P19419 1-428); settings: protein: recombinant; tags: N-terminal GST; dsDNA, one strand shown
# T2 sequence: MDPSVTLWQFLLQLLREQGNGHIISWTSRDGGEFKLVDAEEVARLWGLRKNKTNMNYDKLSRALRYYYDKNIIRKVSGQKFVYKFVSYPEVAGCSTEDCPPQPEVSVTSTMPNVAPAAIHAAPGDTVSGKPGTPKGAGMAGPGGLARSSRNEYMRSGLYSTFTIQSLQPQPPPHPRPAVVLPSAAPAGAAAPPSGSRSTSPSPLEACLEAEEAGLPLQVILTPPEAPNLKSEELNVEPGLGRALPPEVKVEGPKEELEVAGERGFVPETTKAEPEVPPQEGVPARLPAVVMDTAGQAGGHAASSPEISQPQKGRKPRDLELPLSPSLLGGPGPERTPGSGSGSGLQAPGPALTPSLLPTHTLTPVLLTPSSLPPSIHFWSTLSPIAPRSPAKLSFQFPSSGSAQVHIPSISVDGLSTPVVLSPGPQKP
# Method in brief: as §1
# GABPA = target: T3, GABPA (Homo sapiens, UniProt Q06546 1-454); settings: protein: recombinant; tags: N-terminal GST; dsDNA, one strand shown
# T3 sequence: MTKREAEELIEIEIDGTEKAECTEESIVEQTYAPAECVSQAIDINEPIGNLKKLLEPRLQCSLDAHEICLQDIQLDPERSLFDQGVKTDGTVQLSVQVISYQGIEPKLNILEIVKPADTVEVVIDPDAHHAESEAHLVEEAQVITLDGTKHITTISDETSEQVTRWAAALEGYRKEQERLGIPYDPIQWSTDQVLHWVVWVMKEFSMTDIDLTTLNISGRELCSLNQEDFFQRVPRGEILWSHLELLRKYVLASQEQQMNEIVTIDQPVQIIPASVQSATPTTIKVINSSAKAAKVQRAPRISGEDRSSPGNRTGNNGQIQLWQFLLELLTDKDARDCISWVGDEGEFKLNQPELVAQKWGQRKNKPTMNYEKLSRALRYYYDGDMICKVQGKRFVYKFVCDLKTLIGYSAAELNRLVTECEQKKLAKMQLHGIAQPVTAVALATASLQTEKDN
# Method in brief: as §1
# ERG = target: T4, ERG (Homo sapiens, UniProt P11308 1-479); settings: protein: recombinant; tags: N-terminal GST; dsDNA, one strand shown
# T4 sequence: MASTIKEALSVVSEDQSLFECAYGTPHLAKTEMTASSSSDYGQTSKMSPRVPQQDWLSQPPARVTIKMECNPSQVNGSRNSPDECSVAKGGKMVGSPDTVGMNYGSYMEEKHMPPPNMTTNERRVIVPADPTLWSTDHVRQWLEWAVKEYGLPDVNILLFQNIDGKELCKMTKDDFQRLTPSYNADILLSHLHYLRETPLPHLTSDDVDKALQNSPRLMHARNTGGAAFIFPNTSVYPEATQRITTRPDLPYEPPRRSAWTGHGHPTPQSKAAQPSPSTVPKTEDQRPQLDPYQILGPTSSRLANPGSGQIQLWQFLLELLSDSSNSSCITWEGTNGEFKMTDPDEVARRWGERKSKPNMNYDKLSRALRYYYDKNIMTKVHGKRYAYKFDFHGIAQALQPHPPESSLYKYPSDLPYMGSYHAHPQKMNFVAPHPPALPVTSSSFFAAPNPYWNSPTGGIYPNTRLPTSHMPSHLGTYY
# Method in brief: as §1
# ELF1 = ELF1 (Homo sapiens, UniProt P32519 1-619); settings: protein: recombinant; tags: N-terminal GST; dsDNA, one strand shown
# ELF1, sequence (P32519 whole entry): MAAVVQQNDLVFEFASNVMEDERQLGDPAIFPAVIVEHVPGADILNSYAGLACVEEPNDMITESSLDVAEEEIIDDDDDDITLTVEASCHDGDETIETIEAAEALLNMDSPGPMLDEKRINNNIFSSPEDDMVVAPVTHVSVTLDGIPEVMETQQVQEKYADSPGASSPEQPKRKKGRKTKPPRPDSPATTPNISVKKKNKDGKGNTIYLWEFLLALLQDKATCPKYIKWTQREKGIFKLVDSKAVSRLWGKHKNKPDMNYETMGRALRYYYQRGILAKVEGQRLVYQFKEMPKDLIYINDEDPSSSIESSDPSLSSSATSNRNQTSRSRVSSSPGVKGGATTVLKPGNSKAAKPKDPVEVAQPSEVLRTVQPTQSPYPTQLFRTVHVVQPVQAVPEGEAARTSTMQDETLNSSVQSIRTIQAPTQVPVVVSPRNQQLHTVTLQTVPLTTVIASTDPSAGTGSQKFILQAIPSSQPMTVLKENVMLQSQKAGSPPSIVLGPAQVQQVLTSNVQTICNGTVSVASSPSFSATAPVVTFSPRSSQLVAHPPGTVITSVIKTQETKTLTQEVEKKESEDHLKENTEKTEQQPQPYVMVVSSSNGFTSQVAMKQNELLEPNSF
# Method in brief: as §1
# EHF = target: T5, EHF (Homo sapiens, UniProt Q9NZC4 1-300); settings: protein: recombinant; tags: N-terminal GST; dsDNA, one strand shown
# T5 sequence: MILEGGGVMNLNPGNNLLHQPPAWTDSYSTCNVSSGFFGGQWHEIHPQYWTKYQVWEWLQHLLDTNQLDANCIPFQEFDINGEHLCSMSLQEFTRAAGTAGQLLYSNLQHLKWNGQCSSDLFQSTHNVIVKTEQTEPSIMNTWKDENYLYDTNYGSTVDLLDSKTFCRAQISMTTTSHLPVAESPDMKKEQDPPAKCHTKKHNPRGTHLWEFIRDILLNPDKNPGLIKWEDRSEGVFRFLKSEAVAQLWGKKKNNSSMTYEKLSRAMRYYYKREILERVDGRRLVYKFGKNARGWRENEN
# Method in brief: as §1
# SPI1 = SPI1 (Homo sapiens, UniProt P17947 1-270); settings: protein: recombinant; tags: N-terminal GST; dsDNA, one strand shown
# Method in brief: as §1
# SPIB = SPIB (Homo sapiens, UniProt Q01892 1-262); settings: protein: recombinant; tags: N-terminal GST; dsDNA, one strand shown
# SPIB, sequence (Q01892 whole entry): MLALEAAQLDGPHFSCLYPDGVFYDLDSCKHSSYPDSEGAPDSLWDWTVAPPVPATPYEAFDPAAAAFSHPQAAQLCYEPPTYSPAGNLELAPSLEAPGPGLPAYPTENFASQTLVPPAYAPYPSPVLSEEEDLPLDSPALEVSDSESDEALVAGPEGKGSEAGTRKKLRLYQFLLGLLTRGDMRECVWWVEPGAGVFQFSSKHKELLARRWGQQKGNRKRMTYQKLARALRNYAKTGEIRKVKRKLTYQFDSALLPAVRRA
# Method in brief: as §1
# ELK3 = target: T6, ELK3 (Homo sapiens, UniProt P41970 1-407); settings: protein: recombinant; tags: N-terminal GST; dsDNA, one strand shown
# T6 sequence: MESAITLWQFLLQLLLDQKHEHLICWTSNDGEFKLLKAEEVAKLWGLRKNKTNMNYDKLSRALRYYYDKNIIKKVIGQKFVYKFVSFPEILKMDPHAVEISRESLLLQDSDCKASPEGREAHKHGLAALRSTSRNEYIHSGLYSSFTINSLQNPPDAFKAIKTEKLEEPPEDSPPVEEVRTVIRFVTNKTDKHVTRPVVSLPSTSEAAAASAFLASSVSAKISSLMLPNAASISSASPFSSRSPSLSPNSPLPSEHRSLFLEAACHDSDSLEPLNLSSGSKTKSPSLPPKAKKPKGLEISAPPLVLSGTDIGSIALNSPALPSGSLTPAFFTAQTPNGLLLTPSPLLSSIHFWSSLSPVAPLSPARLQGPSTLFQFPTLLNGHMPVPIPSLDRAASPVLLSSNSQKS
# Method in brief: as §1
# FEV = target: T7, FEV (Homo sapiens, UniProt Q99581 1-238); settings: protein: recombinant; tags: N-terminal GST; dsDNA, one strand shown
# T7 sequence: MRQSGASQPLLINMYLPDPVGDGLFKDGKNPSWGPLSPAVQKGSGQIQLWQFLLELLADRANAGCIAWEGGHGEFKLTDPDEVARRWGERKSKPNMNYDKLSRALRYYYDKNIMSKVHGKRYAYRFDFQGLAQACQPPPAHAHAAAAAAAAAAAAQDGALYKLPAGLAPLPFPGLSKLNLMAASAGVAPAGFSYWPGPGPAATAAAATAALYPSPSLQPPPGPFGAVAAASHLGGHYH
# Method in brief: as §1
# ETV5 = ETV5 (Homo sapiens, UniProt P41161 1-510); settings: protein: recombinant; tags: N-terminal GST; dsDNA, one strand shown
# ETV5, sequence (P41161 whole entry): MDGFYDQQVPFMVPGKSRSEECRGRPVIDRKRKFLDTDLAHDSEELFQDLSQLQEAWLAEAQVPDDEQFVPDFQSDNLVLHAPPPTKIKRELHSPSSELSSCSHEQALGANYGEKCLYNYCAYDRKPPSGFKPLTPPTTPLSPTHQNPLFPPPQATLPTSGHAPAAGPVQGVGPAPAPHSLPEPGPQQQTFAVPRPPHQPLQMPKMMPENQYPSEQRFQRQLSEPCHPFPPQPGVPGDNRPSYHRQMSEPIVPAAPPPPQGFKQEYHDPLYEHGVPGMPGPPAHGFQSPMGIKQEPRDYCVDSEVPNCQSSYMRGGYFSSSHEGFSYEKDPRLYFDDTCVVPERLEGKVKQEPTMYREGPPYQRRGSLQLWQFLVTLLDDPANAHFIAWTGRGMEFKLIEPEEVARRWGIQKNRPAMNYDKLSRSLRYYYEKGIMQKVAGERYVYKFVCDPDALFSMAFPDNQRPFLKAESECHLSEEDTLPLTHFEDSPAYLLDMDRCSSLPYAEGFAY
# Method in brief: as §1
# HSF1 = HSF1 (Homo sapiens, UniProt Q00613 1-529); settings: protein: recombinant; tags: N-terminal GST; chain copies: 3; dsDNA, one strand shown
# HSF1, sequence (Q00613 whole entry): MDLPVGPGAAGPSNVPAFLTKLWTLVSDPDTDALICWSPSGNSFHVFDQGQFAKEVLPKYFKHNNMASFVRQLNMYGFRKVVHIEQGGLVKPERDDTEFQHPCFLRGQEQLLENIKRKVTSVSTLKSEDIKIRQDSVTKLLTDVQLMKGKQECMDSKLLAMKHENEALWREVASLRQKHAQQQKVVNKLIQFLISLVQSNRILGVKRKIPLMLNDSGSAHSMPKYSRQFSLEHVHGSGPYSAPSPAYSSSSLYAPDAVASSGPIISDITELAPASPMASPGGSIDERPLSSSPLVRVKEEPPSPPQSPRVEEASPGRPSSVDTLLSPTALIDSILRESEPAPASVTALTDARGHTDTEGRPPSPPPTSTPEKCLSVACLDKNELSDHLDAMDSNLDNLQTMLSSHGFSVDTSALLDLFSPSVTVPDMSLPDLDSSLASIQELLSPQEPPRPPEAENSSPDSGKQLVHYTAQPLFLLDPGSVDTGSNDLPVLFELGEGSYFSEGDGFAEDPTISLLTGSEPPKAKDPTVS
# Method in brief: as §1
# SPIC = target: T8, SPIC (Homo sapiens, UniProt Q8N5J4 1-248); settings: protein: recombinant; tags: N-terminal GST; dsDNA, one strand shown
# T8 sequence: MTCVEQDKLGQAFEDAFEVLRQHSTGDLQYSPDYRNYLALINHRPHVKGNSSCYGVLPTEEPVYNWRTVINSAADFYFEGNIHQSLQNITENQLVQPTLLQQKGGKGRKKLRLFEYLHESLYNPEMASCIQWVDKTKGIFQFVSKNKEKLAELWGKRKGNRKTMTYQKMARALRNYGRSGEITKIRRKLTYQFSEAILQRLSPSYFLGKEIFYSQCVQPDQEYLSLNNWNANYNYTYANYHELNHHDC
# Method in brief: as §1
# ELF4 = ELF4 (Homo sapiens, UniProt Q99607 1-663); settings: protein: recombinant; tags: N-terminal GST; dsDNA, one strand shown
# ELF4, sequence (Q99607 whole entry): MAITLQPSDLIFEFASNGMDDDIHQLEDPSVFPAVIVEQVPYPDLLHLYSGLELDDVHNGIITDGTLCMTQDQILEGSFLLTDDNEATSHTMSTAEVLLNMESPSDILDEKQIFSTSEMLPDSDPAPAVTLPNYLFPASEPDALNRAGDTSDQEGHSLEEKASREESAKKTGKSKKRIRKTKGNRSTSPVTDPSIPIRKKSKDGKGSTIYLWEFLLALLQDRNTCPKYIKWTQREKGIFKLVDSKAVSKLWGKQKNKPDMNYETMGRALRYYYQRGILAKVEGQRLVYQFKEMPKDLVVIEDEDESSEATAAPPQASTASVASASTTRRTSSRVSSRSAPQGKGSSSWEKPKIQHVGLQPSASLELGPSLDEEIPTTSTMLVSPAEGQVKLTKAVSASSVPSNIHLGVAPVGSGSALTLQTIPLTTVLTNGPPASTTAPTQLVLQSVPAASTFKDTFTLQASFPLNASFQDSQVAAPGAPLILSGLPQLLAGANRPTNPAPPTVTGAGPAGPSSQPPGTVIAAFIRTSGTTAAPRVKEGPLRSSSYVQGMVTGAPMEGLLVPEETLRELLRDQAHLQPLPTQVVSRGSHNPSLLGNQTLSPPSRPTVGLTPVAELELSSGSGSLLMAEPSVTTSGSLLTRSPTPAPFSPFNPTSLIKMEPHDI
# Method in brief: as §1
# ELK4 = target: T9, ELK4 (Homo sapiens, UniProt P28324-2 1-405); settings: protein: recombinant; tags: N-terminal GST; dsDNA, one strand shown
# T9 sequence: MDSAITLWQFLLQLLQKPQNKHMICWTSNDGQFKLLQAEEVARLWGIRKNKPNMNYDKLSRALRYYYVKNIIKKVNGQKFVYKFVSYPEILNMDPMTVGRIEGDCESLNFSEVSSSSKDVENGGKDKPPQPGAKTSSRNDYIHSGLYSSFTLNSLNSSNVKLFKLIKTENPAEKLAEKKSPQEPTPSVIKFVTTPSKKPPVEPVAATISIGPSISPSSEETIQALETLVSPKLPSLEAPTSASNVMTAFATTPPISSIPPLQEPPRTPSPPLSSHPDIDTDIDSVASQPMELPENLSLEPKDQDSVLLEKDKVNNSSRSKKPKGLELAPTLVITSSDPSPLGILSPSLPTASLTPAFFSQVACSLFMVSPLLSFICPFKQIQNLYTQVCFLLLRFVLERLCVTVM
# Method in brief: as §1
# ETV2 = target: T10, ETV2 (Homo sapiens, UniProt O00321 1-342); settings: protein: recombinant; tags: N-terminal GST; dsDNA, one strand shown
# T10 sequence: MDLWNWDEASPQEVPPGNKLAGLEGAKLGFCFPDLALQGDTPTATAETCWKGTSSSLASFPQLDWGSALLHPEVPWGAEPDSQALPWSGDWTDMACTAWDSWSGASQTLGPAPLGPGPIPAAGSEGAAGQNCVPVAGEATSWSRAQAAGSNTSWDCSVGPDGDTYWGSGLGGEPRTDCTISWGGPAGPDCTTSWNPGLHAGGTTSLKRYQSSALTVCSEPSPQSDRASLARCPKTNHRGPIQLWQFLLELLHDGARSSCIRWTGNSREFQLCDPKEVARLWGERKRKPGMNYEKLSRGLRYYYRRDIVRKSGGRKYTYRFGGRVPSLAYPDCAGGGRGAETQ
# Method in brief: as §1
# ELF3 = target: T11, ELF3 (Homo sapiens, UniProt P78545 1-371); settings: protein: recombinant; tags: N-terminal GST; dsDNA, one strand shown
# T11 sequence: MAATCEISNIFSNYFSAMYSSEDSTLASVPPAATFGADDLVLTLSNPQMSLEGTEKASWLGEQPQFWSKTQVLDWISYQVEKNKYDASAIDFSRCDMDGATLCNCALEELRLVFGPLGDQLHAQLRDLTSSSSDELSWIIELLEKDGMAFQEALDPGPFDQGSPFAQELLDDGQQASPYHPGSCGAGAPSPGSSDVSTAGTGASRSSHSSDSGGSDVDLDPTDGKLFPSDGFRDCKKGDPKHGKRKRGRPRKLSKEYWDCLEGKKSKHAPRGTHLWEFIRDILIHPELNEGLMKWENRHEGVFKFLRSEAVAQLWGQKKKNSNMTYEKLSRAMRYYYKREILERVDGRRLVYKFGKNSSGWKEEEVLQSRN
# Method in brief: as §1
# CRX = CRX (Homo sapiens, UniProt O43186 1-299); settings: protein: recombinant; tags: N-terminal GST; dsDNA, one strand shown
# CRX, sequence (O43186 whole entry): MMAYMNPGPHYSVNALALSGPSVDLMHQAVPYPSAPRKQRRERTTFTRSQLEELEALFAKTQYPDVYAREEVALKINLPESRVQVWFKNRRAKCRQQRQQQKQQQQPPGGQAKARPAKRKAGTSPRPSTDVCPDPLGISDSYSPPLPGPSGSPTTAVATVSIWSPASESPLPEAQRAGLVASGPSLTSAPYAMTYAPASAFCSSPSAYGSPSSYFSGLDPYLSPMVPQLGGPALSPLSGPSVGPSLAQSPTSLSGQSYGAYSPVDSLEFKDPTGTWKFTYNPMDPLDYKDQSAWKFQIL
# Method in brief: as §1
# ETV1 = ETV1 (Homo sapiens, UniProt P50549 1-477); settings: protein: recombinant; tags: N-terminal GST; dsDNA, one strand shown
# ETV1, sequence (P50549 whole entry): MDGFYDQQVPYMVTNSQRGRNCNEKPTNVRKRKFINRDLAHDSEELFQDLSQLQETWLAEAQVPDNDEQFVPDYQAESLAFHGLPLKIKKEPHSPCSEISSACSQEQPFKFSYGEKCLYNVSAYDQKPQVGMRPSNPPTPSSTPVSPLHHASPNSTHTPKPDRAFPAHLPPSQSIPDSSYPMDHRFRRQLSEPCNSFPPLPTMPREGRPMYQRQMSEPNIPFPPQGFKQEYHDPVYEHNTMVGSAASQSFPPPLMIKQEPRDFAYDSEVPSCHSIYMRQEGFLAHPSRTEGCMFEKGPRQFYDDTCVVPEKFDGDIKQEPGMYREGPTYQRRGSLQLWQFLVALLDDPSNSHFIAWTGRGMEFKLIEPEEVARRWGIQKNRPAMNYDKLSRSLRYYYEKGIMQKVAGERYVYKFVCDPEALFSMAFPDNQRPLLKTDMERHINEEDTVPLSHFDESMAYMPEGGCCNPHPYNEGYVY
# Method in brief: as §1
sequence,measurement,setting,value
TACCCG,binding signal,FLI1,"1.42 fold enrichment (6-mer frequency, TF over GST control)"
same,binding signal,ELK1,"1.35 fold enrichment (6-mer frequency, TF over GST control)"
same,binding signal,GABPA,"1.51 fold enrichment (6-mer frequency, TF over GST control)"
same,binding signal,ERG,"1.57 fold enrichment (6-mer frequency, TF over GST control)"
same,binding signal,ELF1,"1.52 fold enrichment (6-mer frequency, TF over GST control)"
same,binding signal,EHF,"1.58 fold enrichment (6-mer frequency, TF over GST control)"
same,binding signal,SPI1,"1.42 fold enrichment (6-mer frequency, TF over GST control)"
same,binding signal,SPIB,"1.52 fold enrichment (6-mer frequency, TF over GST control)"
same,binding signal,ELK3,"1.37 fold enrichment (6-mer frequency, TF over GST control)"
same,binding signal,FEV,"1.39 fold enrichment (6-mer frequency, TF over GST control)"
same,binding signal,ETV5,"1.5 fold enrichment (6-mer frequency, TF over GST control)"
same,binding signal,HSF1,"1.25 fold enrichment (6-mer frequency, TF over GST control)"
same,binding signal,SPIC,"1.55 fold enrichment (6-mer frequency, TF over GST control)"
same,binding signal,ELF4,"1.4 fold enrichment (6-mer frequency, TF over GST control)"
same,binding signal,ELK4,"1.55 fold enrichment (6-mer frequency, TF over GST control)"
same,binding signal,ETV2,"1.44 fold enrichment (6-mer frequency, TF over GST control)"
same,binding signal,ELF3,"1.34 fold enrichment (6-mer frequency, TF over GST control)"
same,binding signal,CRX,"1.29 fold enrichment (6-mer frequency, TF over GST control)"
same,binding signal,ETV1,"1.55 fold enrichment (6-mer frequency, TF over GST control)"

# Reference: publication PMC7862700, “An all-to-all approach to the identification of sequence-specific readers for epigenetic DNA modifications on cytosine”
